According to PubChem BioAssay (EPA / NIEHS):
Several values for one entry are separate records, joined by “and”; a condition that tells them apart may be missing. Identical values can stand only once. Results filed as inconclusive are left out. More than one record can exist for a structure, and the calls need not agree. Activity calls are given as the source filed them. Rule for the calls, unless noted: active = hit-call score of the fitted dose curve at least 0.9, where 1 is the maximum; inactive = score below 0.9.

Assays:
[1] = read-out: Secreted IgG (sIgG), gene 3500; test: BSK_BT_sIgG: BioMAP Diversity Plus: BT Assay for Secreted IgG (sIgG) Biomarker Activity (AID 2284226); settings: primary human B cells with PBMC
Method in brief: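 Human B cell/PBMC co-culture; compound exposure 24 h; sIgG by ELISA; gain-of-signal fit vs DMSO baseline.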

[2] = BSK_BT_Bcell_Proliferation: Viability Assessment in the BioMAP Diversity Plus: BT Assay for B cell Proliferation (AID 2284227); settings: primary human B cells with PBMC
Method in brief: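 Human B cell/PBMC co-culture; test chemical added; 72 h; TCA fix (10%), 0.1% SRB stain, A560 for total protein as a proliferation read-out; positive-direction fit vs DMSO baseline.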

[3] = read-out: Interleukin 6 (IL6), IL6 (gene 3569); test: BSK_BT_xIL6: BioMAP Diversity Plus: BT Assay for Interleukin 6 (IL6) Biomarker Activity (AID 2284228); settings: primary human B cells with PBMC
Method in brief: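 B cells and peripheral blood mononuclear cells (human primary co-culture) were dosed with chemical, and after 24 h IL-6 released into the medium was measured by Luminex xMAP. Responses were analysed as gain of signal over DMSO control.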

[4] = read-out: Interleukin 17A (IL17A), IL17A (gene 3605); test: BSK_BT_xIL17A: BioMAP Diversity Plus: BT Assay for Interleukin 17A (IL17A) Biomarker Activity (AID 2284229); settings: primary human B cells with PBMC
Method in brief: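 Secreted IL-17A was the measured endpoint, read by Luminex xMAP multiplex in supernatants of a human B cell/PBMC co-culture harvested 24 h after chemical dosing. Signal increase relative to DMSO defined activity.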

[5] = read-out: Tumor necrosis factor (Homo sapiens) (UniProt P01375); test: BSK_BT_xTNFa: BioMAP Diversity Plus: BT Assay for Tumor necrosis factor alpha (TNF-alpha) Biomarker Activity (AID 2284230); settings: primary human B cells with PBMC
Method in brief: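 Read-out: Luminex xMAP quantitation of secreted TNF-alpha from a B cell/PBMC co-culture 24 h after compound addition. Signal analysed relative to DMSO vehicle, positive fitting direction.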

[6] = read-out: Vascular cell adhesion molecule 1 (VCAM1), VCAM1 (gene 7412); test: BSK_MyoF_VCAM1: BioMAP Diversity Plus: MyoF Assay for Vascular cell adhesion molecule 1 (VCAM1) Biomarker Activity (AID 2284231); settings: primary human lung fibroblasts
Method in brief: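 ELISA read-out of VCAM-1 on human lung fibroblasts 24 h after chemical treatment, with positive-direction curve fitting relative to DMSO controls. Parallel cultures were stained with sulforhodamine B for total protein to flag overt cytotoxicity.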

[7] = TAMU_PeakParms_SingleDonor1434_QT: Texas A&M University (TAMU) 1.5-hr Human Induced Pluripotent Stem Cell (iPSC)-derived Cardiomyocytes Calcium (Ca+2) Flux Assay for Cardiotoxicity: QT (decay-rise ratio) (AID 2284235; active = hit-call score of the fitted dose curve at least 0.9, where 1 is the maximum)
Protocol: TAMU_PeakParms is a cell-based, multiplexed-readout assay that uses iPSC-derived cardiomyocytes with measurements taken at 1.5 hours after chemical dosing in a microplate: 384-well plate.TAMU_PeakParms_SingleDonor1434_QT is a phenotype derived from the decay.rise.ratio.avg parameter and uses an EC05 as its POD (5% increase in decay/rise ratio, compared to controls). Decay.Rise.Ratio.Average measures as the average ratio between the rise time and the decay time of the calcium flux, using Fluorescence intensity as a functional reporter from Calcium (Ca+2) flux assay technology. Before modeling, data is preprocessed to remove data points where there is a cessation of beating (where peak.freq.avg equals 0) and data points after they develop of a severe notch phenotype in order to avoid capturing non monotonic effects related to an advanced pathology.Data from the assay component TAMU_PeakParms_SingleDonor1434_QT was analyzed into 1 assay endpoints. This assay endpoint, TAMU_PeakParms_SingleDonor1434_QT_Prolongation, was analyzed in the positive analysis fitting direction relative to DMSO as the negative control and baseline of activity. Using a type of functional reporter, gain-of-signal activity can be used to understand changes in the cardiac function. To generalize the intended target to other relatable targets, this assay endpoint is annotated to the cardiomyocyte function intended target family, where the subfamily is QT interval.
Each test compound from the chemical master plates was transferred into new tissue culture-treated 384-well microplates using acoustic dispensing (Labcyte Echo 550, Beckman Coulter, Indianapolis, IN) in amounts that would result in 5x concentrations (1, 5, 50, 500 uM) in the working plate in a final volume of 50 uL. Chemicals were randomly divided into 16 separate 384-well plates for screening such that the outer-most wells were left empty (308 wells were used on each plate). […]

[8] = UKN4_HCS_LUHMES_cell_viability: Viability Assessment in the University of Konstanz (UKN) Leist Lab Neurite Outgrowth Assay in human LUHMES cells (UKN4) (AID 2284232)
Method in brief: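 Day-2 differentiated LUHMES, 30000 cells/well, dosed ~30 min–2 h post-seeding; 24 h treatment incl. staining; Hoechst H-33342 + calcein-AM at 23.5 h; HCS imaging; DMSO-normalized, bidirectional fit.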

[9] = UKN2_HCS_IMR90_cell_viability: Viability Assessment in the University of Konstanz (UKN) Leist Lab Neural Crest Cell Migration Assay in human induced IMR90 Pluripotent Stem Cells (UKN2) (AID 2284233);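 note: cells exposed to compound for 24 h after a 24 h migration phase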
Method in brief: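 Viability read as calcein-AM fluorescence by high-content imaging, Hoechst co-stain, 30 min. Human iPSC (IMR90) neural crest cells had migrated 24 h into stopper-defined gaps before 24 h chemical exposure. Fitted bidirectionally relative to DMSO.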

[10] = TAMU_HCS_1.5hr_SingleDonor1434_Cytotoxicity: Cytotoxicity Assessment using High-content Screening (HCS) Fluorescent Imaging for the Texas A&M University (TAMU) 1.5-hr Human Induced Pluripotent Stem Cell (iPSC)-derived Cardiotoxicity Assay (AID 2284234; active = hit-call score of the fitted dose curve at least 0.9, where 1 is the maximum)
Method in brief: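 Nuclear counts from Hoechst 33342 imaging define cytotoxicity here, with EC10 (10% cell-count loss relative to DMSO) as point of departure. iPSC cardiomyocytes received 0.2-100 uM test chemical in 0.5% DMSO for 1.5 h at 37 C.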

Measured: AC50

Sequence of Tumor necrosis factor (Homo sapiens) (P01375 whole entry, looked up): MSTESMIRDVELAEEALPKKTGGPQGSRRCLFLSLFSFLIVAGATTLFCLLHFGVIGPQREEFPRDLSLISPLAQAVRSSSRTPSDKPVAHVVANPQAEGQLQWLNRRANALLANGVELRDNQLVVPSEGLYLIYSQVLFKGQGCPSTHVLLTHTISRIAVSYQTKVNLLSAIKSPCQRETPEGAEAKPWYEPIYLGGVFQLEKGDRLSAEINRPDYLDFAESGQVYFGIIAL

OCC(F)(OC(F)(F)C(F)(OC(F)(F)C(F)(F)C(F)(F)F)C(F)(F)F)C(F)(F)F (configuration not stated)
inactive: [1] | [2] | [3] | [4] | [5] | [6]
active: [1] 5.29 µM | [2] 3.33 µM | [5] 4.92 µM | [6] 6.21 µM

CCCCCCCCCCCCS
active: [6] 23.1 µM
inactive: [1] | [2] | [3] | [4] | [5]

O=S(=O)(O)C(F)(F)C(F)(F)OC(F)(F)C(F)(F)F
inactive: [1] | [2] | [3] | [4] | [5] | [6]

O=C1OC2(c3ccc(O)cc3Oc3cc(O)ccc32)c2ccccc21
inactive: [2] | [3] | [4] | [5] | [6]
active: [1] 35.5 µM

CCOC(=O)CCCCCCCCC(=O)OCC
inactive: [1] | [2] | [3] | [4] | [5] | [6]

CCOC(=O)C=Cc1ccccc1
inactive: [1] | [2] | [3] | [4] | [5] | [6]

C=C(F)C(=O)OC(C(F)(F)F)C(F)(F)F
inactive: [1] | [2] | [3] | [4] | [5] | [6]

CC(=O)OC(C)(C)C1CC=C(C)CC1 (configuration not stated)
inactive: [1] | [2] | [3] | [4] | [5] | [6]

CCC(=O)OCC=Cc1ccccc1
inactive: [1] | [2] | [3] | [4] | [5] | [6]

CC1=CC(C)C(C=O)C(C)C1 (configuration not stated) (tested in a mixture with another compound)
inactive: [1] | [2] | [3] | [4] | [5] | [6]

N#CCCNCCC#N
inactive: [7]

C=CC(=O)OCC(CO)(COC(=O)C=C)COC(=O)C=C
active: [1] 0.709 µM | [2] 1.19 µM | [3] 0.994 µM | [4] 1.09 µM | [5] 1.88 µM | [6] 0.964 µM

O=C(O)C(F)(F)OC(F)(F)C(F)(F)OC(F)(F)C(F)(F)C(F)(F)C(F)(F)F
inactive: [1] | [2] | [3] | [4] | [5] | [6]

COc1ccccc1NC(=O)CC(C)=O
inactive: [1] | [2] | [3] | [4] | [5] | [6]

OCCN1CCOCC1
inactive: [1] | [2] | [3] | [4] | [5] | [6]

CC(=O)CCC=C(C)CCC=C(C)C
inactive: [3] | [4] | [5] | [6]
active: [1] 20 µM | [2] 31.7 µM

CC(C)Cc1ccc(C(C)C(=O)O)cc1 (configuration not stated)
not listed: [7] | [10]
inactive: all other assays above

CC=CC(=O)C1=C(C)C=CCC1(C)C
inactive: [1] | [2] | [3] | [4] | [5] | [6]

CC(C)(C)c1cccc(O)c1
inactive: [1] | [2] | [3] | [4] | [5] | [6]

NC(=O)c1c(Cl)cccc1Cl
inactive: [1] | [2] | [3] | [4] | [5] | [6]

c1ccc(Sc2ccccc2)cc1
inactive: [1] | [2] | [3] | [4] | [5]
active: [6] 34.1 µM

CNC(=C[N+](=O)[O-])NCCSCc1ccc(CN(C)C)o1
inactive: [7]

C=C1CC/C=C(\C)CC[C@@H]2[C@@H]1CC2(C)C
inactive: [1] | [2] | [3] | [4] | [5]
active: [6] 23.9 µM

CC/C(=C(\c1ccccc1)c1ccc(OCCN(C)C)cc1)c1ccccc1
active: [10] 82.1 µM
inactive: [7]

C=C(C)C(=O)OCCC(F)(F)C(F)(F)C(F)(F)C(F)(F)C(F)(F)C(F)(F)C(F)(F)C(F)(F)F
inactive: [1] | [2] | [3] | [4] | [5] | [6]

c1ccc2c(c1)-c1ccc3ccc4cccc5cc-2c1c3c45
inactive: [1] | [4] | [5]
active: [2] 1.98 µM | [3] 0.0398 µM | [6] 2.78 µM

c1ccc2scnc2c1
inactive: [9]

O=C(O)C(F)(F)C(F)(F)C(F)(F)C(F)(F)C(F)(F)C(F)(F)C(F)(F)C(F)F
inactive: [1] | [3] | [4] | [5] | [6]
active: [2] 21 µM and 22.2 µM

CCCCC(CC)COC(=O)COc1ccc(Cl)cc1C (configuration not stated)
inactive: [9]

CCCCCCCC1CCCC1=O (configuration not stated)
inactive: [2] | [3] | [4] | [5] | [6]
active: [1] 2.5 µM

CCCCCCCCCC(=O)OCC
inactive: [1] | [2] | [3] | [4] | [5] | [6]

CC1(C)[C@H](C=C(Cl)Cl)[C@H]1C(=O)OCc1cccc(Oc2ccccc2)c1
inactive: [1] | [2] | [3] | [4] | [5] | [6]

O=S1(=O)CC(Cl)(Cl)C(Cl)(Cl)C1
active: [1] 0.329 µM | [2] 0.537 µM | [3] 0.416 µM | [4] 0.346 µM | [5] 0.749 µM | [6] 1.42 µM

CC(=O)OCC=C(C)CCC=C(C)CCC=C(C)C
active: [1] 20 µM | [2] 37.9 µM | [3] 30.7 µM | [4] 20 µM | [5] 36.5 µM
inactive: [6]

Nc1ccc(N)c([N+](=O)[O-])c1
inactive: [1] | [2] | [3] | [4] | [5] | [6]
